Test [1] in a line: Nuclear factor erythroid 2-related factor 2/antioxidant responsive element (Nrf2/ARE) small molecule agonists: qHTS cell viability counter screen in human keratinocytes (AID 1919968; active = well fitted curve in the direction sought with a large enough effect in the repeat runs; an effect the other way counts as inactive or inconclusive; note: nearly all actives have a fitted effect of over 55% in size). Summed up: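 Viability counter-screen: KeratinoSens reporter cells, DMSO-delivered compounds, 23 h at 37 C, CellTiter-Fluor fluorescence.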
For orientation: In qHTS, concentration-response curves come from the screen itself.

Test [2] can be described thus: Nuclear factor erythroid 2-related factor 2/antioxidant responsive element (Nrf2/ARE) small molecule agonists: luciferase reporter gene qHTS assay in human keratinocytes (AID 1919969; note: nearly all actives have a fitted effect of over 35% in size; note: potency is the fitted concentration of half-maximal effect). (In a reporter assay the amount or activity of a reporter protein is the signal.)
The target of test [3] is Gonadotropin-releasing hormone receptor (Homo sapiens) (UniProt P30968). The test is described as follows: Human gonadotropin-releasing hormone receptor (GnRHR) small molecule agonists, calcium flux assay in GnRHR-HEK293 cells (AID 1920063). Note: nearly all actives have a fitted effect of over 35% in size. The method, boiled down:
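Tox21-format agonist screen using human GnRHR-expressing HEK293 cells and a fluorescent calcium dye; kinetic 3-min fluorescence reading after compound addition, 15-point concentration series run in triplicate.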

In test [4] the target is KiSS-1 receptor (Homo sapiens) (UniProt Q969F8). The experiment in a line: Human kisspeptin (KISS1R) small molecule agonists, calcium flux assay in KISS1R-HEK293 cells (AID 1920064; active = well fitted curve in the direction sought with a large enough effect in the repeat runs; an effect the other way counts as inactive or inconclusive). The method, boiled down: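 Intracellular calcium mobilization in KISS1R-HEK293 cells was recorded by fluorescence (Ex/Em 480/540) for 3 min following compound addition to cells pre-loaded 1 h with calcium dye.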
KiSS-1 receptor (Homo sapiens), sequence (Q969F8 whole entry, looked up): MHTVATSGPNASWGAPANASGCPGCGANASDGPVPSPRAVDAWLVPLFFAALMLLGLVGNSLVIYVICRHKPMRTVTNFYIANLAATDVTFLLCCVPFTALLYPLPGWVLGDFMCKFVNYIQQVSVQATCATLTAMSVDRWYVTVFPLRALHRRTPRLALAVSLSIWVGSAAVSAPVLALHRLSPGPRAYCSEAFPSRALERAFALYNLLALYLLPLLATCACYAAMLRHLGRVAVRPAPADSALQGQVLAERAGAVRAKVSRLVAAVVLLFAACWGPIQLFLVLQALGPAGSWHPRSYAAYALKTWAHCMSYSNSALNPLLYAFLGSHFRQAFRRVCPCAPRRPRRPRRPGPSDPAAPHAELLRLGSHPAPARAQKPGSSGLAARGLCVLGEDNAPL
On the technique in general: Calcium assays in cells follow changes in intracellular calcium, usually with a dye or a luminescent sensor.

Test [5] in a line: G protein-coupled receptor (GPCR) small molecule agonists, calcium flux assay: HEK293 wild type cell line counter screen (AID 1920065). The method, boiled down: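 In this agonist-mode screen, ATP is the positive control and DMSO the vehicle. Cells grow 18 h before a 1 h dye incubation at 37 C; signal is taken at Ex/Em 480/540 over 3 min.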
Test [6] is described as follows: p53 small molecule agonists, cell-based qHTS assay with human liver microsomes (AID 1963577).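 Note: p53 response element beta-lactamase reporter cells with liver microsomes plus NADPH.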 Summed up: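 16 h, 37 C exposure of p53RE-bla cells to compounds with human liver microsomes and NADPH (0.5 mg/mL final each); detection via LiveBLAzer mixture, 2 h dark at room temperature.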
Test [7] in a line: p53 small molecule agonists, cell-based qHTS assay with rat liver microsomes (AID 1963578). Summed up:
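With rat liver microsomes and NADPH present (0.5 mg/mL final each), p53RE-bla cells are treated with compound for 16 h at 37 C. LiveBLAzer detection mixture is then applied for 2 h at room temperature in the dark.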

Test [8] is described as follows: p53 small molecule agonists, cell-based qHTS assay with human liver microsomes: qHTS cell viability counter screen (AID 1963579). Note: nearly all actives have a fitted effect of over 45% in size. Summed up:
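In this multiplexed counter screen, the reporter plates were subsequently treated with CellTiter-Glo so that cell viability, reflected by luminescence, could be recorded for p53RE-bla cells dosed 16 h with compounds under microsomal activation (HLM and NADPH).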

Test [9] is described as follows: p53 small molecule agonists, cell-based qHTS assay with rat liver microsomes: qHTS cell viability counter screen (AID 1963580). Note: nearly all actives have a fitted effect of over 45% in size. The method, boiled down: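 Viability is assessed in parallel with the p53 reporter read: HCT-116 p53RE-bla cells receive compounds plus rat microsomes and NADPH (0.5 mg/mL final apiece), incubate 16 h at 37 C, and then CellTiter-Glo luminescence is recorded.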

Test [10] in a line: p53 small molecule agonists, cell-based qHTS assay: qHTS cell viability counter screen (AID 1963581). Note: nearly all actives have a fitted effect of over 45% in size. The method, boiled down: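 Compounds are pinned onto HCT-116 p53RE-bla cells and left 16 h at 37 C. Following the reporter FRET read, ATP is quantified by CellTiter-Glo luminescence after 30 min at room temperature.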
Test [11] in a line: p53 small molecule agonists, cell-based qHTS assay (AID 1963582; active = well fitted activation curve with a large enough effect in the signal ratio in the repeat runs, not every such curve was filed as active; the % refers to the signal ratio). Summed up: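 Agonist activity was scored from beta-lactamase FRET fluorescence in p53RE-bla cells treated 16 h at 37 C with compounds in DMSO, substrate incubation being 2 h at room temperature.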
The target in test [12] is 5-hydroxytryptamine receptor 2A (Homo sapiens) (UniProt P28223). The experiment in a line: 5-hydroxytryptamine receptor 2A (HTR2A) small molecule antagonists, cell-based qHTS assay (AID 1963586). Note: nearly all actives have a fitted effect of over 45% in size. The method, boiled down: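 Antagonist-mode intracellular calcium assay: DOI (4 nM) added after 5 min compound pre-incubation at room temperature to dye-loaded HTR2A-CHO cells. Fluorescence followed for 3 min, sampled every second.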
5-hydroxytryptamine receptor 2A (Homo sapiens), sequence (P28223 whole entry, looked up): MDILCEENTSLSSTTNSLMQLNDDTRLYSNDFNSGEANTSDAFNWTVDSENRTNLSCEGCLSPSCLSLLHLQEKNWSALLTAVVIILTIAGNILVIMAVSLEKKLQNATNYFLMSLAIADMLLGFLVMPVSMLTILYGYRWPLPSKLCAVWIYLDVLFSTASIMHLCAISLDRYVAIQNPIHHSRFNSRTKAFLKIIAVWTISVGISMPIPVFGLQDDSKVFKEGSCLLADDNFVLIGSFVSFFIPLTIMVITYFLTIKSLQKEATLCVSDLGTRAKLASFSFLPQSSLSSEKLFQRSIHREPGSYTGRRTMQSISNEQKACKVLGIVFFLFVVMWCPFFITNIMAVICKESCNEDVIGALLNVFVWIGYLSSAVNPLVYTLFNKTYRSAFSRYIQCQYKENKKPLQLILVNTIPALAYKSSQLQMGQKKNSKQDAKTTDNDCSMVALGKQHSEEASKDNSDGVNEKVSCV

Test [13] shares this target. The experiment in a line: 5-hydroxytryptamine receptor 2A (HTR2A) small molecule agonists, cell-based qHTS assay (AID 1963587). Note: nearly all actives have a fitted effect of over 30% in size. Summed up:
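CHO cells stably expressing human HTR2A, plated 18 h, loaded with calcium dye 1 h at 37 C. Agonist mode: compounds added and intracellular calcium fluorescence recorded kinetically for 2 min at 1 sec intervals.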

For test [14], the target named is Muscarinic acetylcholine receptor M1 (Homo sapiens) (UniProt P11229). The test is described as follows: Cholinergic receptor muscarinic 1 (CHRM1) small molecule antagonists, cell-based qHTS assay (AID 1963588). Note: nearly all actives have a fitted effect of over 40% in size. The method, boiled down: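 CHRM1-CHO calcium-flux assay, antagonist mode. Cells were seeded 18 h, dye-loaded 1 h at 37 C and given compound for 5 min at RT, then acetylcholine was added at 50nM. FDSS fluorescence was read 3 min; 15 concentrations, three runs.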
Muscarinic acetylcholine receptor M1 (Homo sapiens), sequence (P11229 whole entry, looked up): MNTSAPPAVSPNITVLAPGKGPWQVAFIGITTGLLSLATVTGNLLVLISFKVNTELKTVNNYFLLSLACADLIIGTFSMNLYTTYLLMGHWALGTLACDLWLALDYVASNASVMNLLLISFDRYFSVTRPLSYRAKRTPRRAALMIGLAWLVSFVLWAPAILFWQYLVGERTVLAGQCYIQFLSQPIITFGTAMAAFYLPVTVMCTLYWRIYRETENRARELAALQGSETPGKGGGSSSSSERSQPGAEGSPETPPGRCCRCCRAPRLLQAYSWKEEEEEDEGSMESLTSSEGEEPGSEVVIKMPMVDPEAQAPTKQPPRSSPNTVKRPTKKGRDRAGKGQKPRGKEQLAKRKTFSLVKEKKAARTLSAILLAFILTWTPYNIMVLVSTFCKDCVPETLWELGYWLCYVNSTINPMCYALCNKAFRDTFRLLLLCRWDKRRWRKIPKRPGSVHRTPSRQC

Test [15] in a line: cAMP Responsive Elements (CRE) small molecule agonists, cell-based qHTS assay (AID 1963590). Summed up:
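FRET-based beta-lactamase readout (LiveBLAzer B/G, 2 h RT) quantified CRE activation in HEK 293T CRE-bla cells after 3 h treatment with DMSO-dissolved compounds.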

Test [16] addresses Beta-2 adrenergic receptor (Homo sapiens) (UniProt P07550). The experiment in a line: Adrenergic beta2 receptor (ADRB2) small molecule antagonists, cell-based qHTS assay (AID 1963592). Note: series mostly up to about 92 µM; nearly all actives have a fitted effect of over 50% in size. Summed up: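 Cells (CHO, stable ADRB2 overexpression) incubated 18-20hr at 37C; compounds added from DMSO; agonist mix (1nM isoproterenol, 100uM IBMX, 25uM Ro-20-1724) added; 0.5hr RT; d2-cAMP and anti-cAMP-cryptate added; 1hr RT; 665/615 nm read.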

In test [17] the target is D(2) dopamine receptor (Homo sapiens) (UniProt P14416). The test is described as follows: Dopamine D2 receptor (DRD2) small molecule agonists, cell-based qHTS assay (AID 1963594). Note: nearly all actives have a fitted effect of over 35% in size. The method, boiled down: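 HEK293 cells stably expressing human DRD2, pre-treated with PDE inhibitor Ro20-1724 (0.1 mM final) and compound 10 min at room temperature, then stimulated with NKH477 (200nM […]) for 30 min. cAMP read by HTRF (665/620 nm).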
D(2) dopamine receptor (Homo sapiens), sequence (P14416 whole entry, looked up): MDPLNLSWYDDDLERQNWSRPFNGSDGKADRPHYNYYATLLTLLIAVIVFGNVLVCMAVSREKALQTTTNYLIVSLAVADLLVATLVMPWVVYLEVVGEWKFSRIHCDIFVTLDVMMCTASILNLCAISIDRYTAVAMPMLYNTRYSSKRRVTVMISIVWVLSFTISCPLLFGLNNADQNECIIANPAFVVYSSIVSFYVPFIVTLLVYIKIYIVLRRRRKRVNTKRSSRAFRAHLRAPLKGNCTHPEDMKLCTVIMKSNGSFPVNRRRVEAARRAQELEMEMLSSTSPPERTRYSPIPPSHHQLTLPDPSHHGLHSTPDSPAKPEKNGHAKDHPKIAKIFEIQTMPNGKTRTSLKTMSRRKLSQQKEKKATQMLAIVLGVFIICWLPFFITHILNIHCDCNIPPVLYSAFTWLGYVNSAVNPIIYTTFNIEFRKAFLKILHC

The target is the same in test [18]. The experiment in a line: Dopamine D2 receptor (DRD2) small molecule antagonists, cell-based qHTS assay (AID 1963595; active = well fitted inhibition curve with a large enough effect in the signal ratio in the repeat runs, with a control signal flat; the % refers to the signal ratio). The method, boiled down: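 Cells were plated and grown for 24 h at 37 °C. Ro20-1724 (0.1 mM final) went in first, then compound for 10 min. NKH477 (200 nM) with quinpirole (12 nM) followed for 30 min at RT, then HTRF detection reagents for 1 h.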

The target of test [19] is Muscarinic acetylcholine receptor M1 (Homo sapiens) (UniProt P11229). The test is described as follows: Cholinergic receptor muscarinic 1 (CHRM1) small molecule agonists, cell-based qHTS assay (AID 1963589). Note: nearly all actives have a fitted effect of over 35% in size. The method, boiled down: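 Stable CHRM1-CHO cells (human receptor) were incubated 18 h, dye-loaded for 1 h at 37 C and exposed to test compounds for agonist activity, with calcium-dependent fluorescence followed kinetically.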

Test [20] in a line: cAMP Responsive Elements (CRE) small molecule antagonists, cell-based qHTS assay (AID 1963591; active = well fitted inhibition curve with a large enough effect in the signal ratio in the repeat runs, not every such curve was filed as active; the % refers to the signal ratio). Summed up: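 qHTS in CRE-bla HEK 293T cells: compound in DMSO, then 0.25 uM NKH477 (final), 3 h at 37 °C/5% CO2; beta-lactamase FRET read-out after 2 h substrate incubation.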

Molecules are shown by their SMILES. Unmarked numbers belong to inactive results. Results filed as inconclusive are left out. Calls of active or inactive are those of the source. Unless noted, calls come from the whole dose curve.

Gonadotropin-releasing hormone receptor (Homo sapiens), sequence (P30968 whole entry, looked up): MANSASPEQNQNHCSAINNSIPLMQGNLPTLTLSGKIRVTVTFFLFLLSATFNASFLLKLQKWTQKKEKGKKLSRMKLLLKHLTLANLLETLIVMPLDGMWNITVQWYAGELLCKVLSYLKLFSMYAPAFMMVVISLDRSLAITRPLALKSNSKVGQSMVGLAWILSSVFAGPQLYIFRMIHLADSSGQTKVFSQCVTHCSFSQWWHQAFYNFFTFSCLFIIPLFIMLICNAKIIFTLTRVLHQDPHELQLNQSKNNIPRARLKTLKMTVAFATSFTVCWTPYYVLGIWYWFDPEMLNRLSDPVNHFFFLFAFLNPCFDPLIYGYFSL
Beta-2 adrenergic receptor (Homo sapiens), sequence (P07550 whole entry, looked up): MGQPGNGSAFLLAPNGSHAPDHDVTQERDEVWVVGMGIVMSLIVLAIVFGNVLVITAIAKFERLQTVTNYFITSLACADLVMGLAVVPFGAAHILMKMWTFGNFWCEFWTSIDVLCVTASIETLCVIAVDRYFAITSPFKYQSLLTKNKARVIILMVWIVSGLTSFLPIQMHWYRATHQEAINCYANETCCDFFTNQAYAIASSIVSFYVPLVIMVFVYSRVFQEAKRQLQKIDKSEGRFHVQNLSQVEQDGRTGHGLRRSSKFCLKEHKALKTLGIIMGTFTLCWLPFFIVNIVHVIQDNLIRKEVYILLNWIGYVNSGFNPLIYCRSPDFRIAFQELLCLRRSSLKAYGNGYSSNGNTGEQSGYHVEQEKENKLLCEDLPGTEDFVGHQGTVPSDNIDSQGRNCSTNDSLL

`CC(C)(Cl)[N+](=O)[O-]`: the Potency result in test [1], in test [2], in [3], in [4], in [5] and in test [6] was “inactive” each time. For the same molecule, the Potency entry in [7], in test [8], in test [9], in [10], in test [11] and in [12] was “inactive” each time. The Potency result in test [13], in test [14], in test [15], in [16], in test [17] and in [18] was “inactive” throughout.

Take `CCC(C)Br` (stereo not drawn): the Potency result in test [1], in test [2], in test [3], in [4], in [5] and in test [6] was “inactive” in each case. Besides, the Potency entry in [7], in test [8], in test [9], in [10], in [11] and in test [12] was “inactive” each time. Further, the Potency result in test [13], in test [19], in [15], in test [20], in test [16] and in [17] was “inactive” each time.

For the molecule `O=c1[nH]c2cc(Cl)ccc2n1C1CCNCC1`, the Potency entry in [1], in test [2], in test [3], in test [4], in [5] and in test [6] was “inactive” each time. For the same molecule, the Potency entry in [7], in test [8], in test [9], in [10], in [11] and in test [12] was “inactive” throughout. Besides, the Potency result in test [13], in [14], in test [19], in [15], in [20] and in test [17] was “inactive” each time. The Potency result in test [18] was “inactive”.

Turning to `CC(Cc1ccccc1)NCCn1cnc2c1c(=O)n(C)c(=O)n2C` (stereo not drawn), the Potency result in [1], in [2], in [3], in test [4], in test [5] and in [6] was “inactive” in each case. Also, the Potency entry in test [7], in [8], in [9], in test [10], in test [11] and in [12] was “inactive” each time. Also, the Potency result in test [13], in test [19], in test [15], in test [20], in test [16] and in test [17] was “inactive” throughout. Also, in test [18], the Potency entry was “inactive”.

Turning to `COc1ccc2c(c1OC)CN1CCc3cc4c(cc3C1C2)OCO4` (stereo not drawn), the Potency entry in test [1], in [2], in [3], in [4], in test [5] and in test [6] was “inactive” throughout. For the same molecule, the Potency result in test [7], in [8], in test [9], in test [10], in [11] and in test [12] was “inactive” throughout. The Potency result in test [13], in test [14], in test [19], in [20] and in test [18] was “inactive” throughout.

On to `CN(C)c1ccc(N=Nc2ccccc2)cc1`, for which the Potency result in [1], in test [3], in test [4], in [5], in test [6] and in [7] was “inactive” each time. For the same molecule, the Potency entry in test [8], in test [9], in test [10], in test [11], in test [12] and in test [13] was “inactive” throughout. The Potency result in test [14], in test [19], in test [20], in test [16], in test [17] and in [18] was “inactive” each time. The Potency in test [2] is 3.07 µM (active).

In the case of `COC(=O)N(C(=O)N1CO[C@@]2(C(=O)OC)Cc3cc(Cl)ccc3C2=N1)c1ccc(OC(F)(F)F)cc1`, the Potency entry in [1], in test [2], in test [3], in test [4], in test [5] and in test [6] was “inactive” throughout. Further, the Potency entry in test [7], in test [8], in test [9], in test [10], in test [11] and in test [12] was “inactive” each time. Further, the Potency result in [13], in [14], in test [19], in test [16], in test [17] and in test [18] was “inactive” each time.
